This is an account of results in PubChem BioAssay (NCI).

Among the test systems are SR leukemia; RPMI-8226 leukemia; OVCAR-8 ovarian; OVCAR-5 ovarian; OVCAR-4 ovarian; SK-OV-3 ovarian; IGROV1 ovarian; OVCAR-3 ovarian; HS 578T breast; NCI/ADR-RES ovarian.
Assay in all cases: NCI-60 one-dose screen, 48 h (100 = growth as untreated, 0 = no growth, -100 = all killed)
Common to all, as to details: 10 µM unless noted

The structures appear in SMILES notation. About 83,000 compounds went through this panel and 20% of them were active in at least one assay; those are over-represented in the sample as a whole.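 96-well plates, one dose, 48 hours. Percent growth reported; active if below 10.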 Values without a mark were called inactive. Activity calls are given as the source filed them.

As for `COc1cc(C2Cc3ncccc3-c3[nH]c(=O)c4cccnc4c32)cc(OC)c1OC` (stereo not given), the growth with SR leukemia was 11.8%; with RPMI-8226 leukemia, 37.6%; in the assay with OVCAR-8 ovarian, 17.3%; in the assay on OVCAR-5 ovarian it was 52.2%; with OVCAR-4 ovarian, 58%; in the assay on SK-OV-3 ovarian, 15.3%. Besides, the growth in the assay with IGROV1 ovarian is 48.6%; in the assay on OVCAR-3 ovarian, -11.3% (active); in the assay on HS 578T breast, 41.9%; with NCI/ADR-RES ovarian, 31.1%.

As for `COc1cc(-c2nc(NC(C)=O)sc2-c2ccnc(NCCNS(=O)(=O)c3ccccc3)n2)ccc1Cl`, the growth with SR leukemia is 13.1%; in the assay on RPMI-8226 leukemia it was 13.8%; in the assay on OVCAR-8 ovarian, 37.6%; in the assay on OVCAR-5 ovarian it was 84.9%; in the assay with OVCAR-4 ovarian, 61.6%; in the assay with SK-OV-3 ovarian it was 26.9%. For the same compound, the growth with IGROV1 ovarian is 51.6%; with OVCAR-3 ovarian, 25.7%; in the assay on HS 578T breast, 27.3%; in the assay on NCI/ADR-RES ovarian, 93.2%.

On to `CN1C(=O)N(C)C2C1NC(=S)N2/N=C/C=C/c1ccccc1[N+](=O)[O-]` (stereo not given), for which the growth with SR leukemia was 15.2%; with RPMI-8226 leukemia, 2.85% (active); in the assay on OVCAR-8 ovarian, 36.3%; in the assay on OVCAR-5 ovarian, 74.9%; in the assay on OVCAR-4 ovarian, 51.1%; in the assay with SK-OV-3 ovarian, 27%. The growth in the assay with IGROV1 ovarian was 44.3%; with OVCAR-3 ovarian, 8.13% (active); with HS 578T breast, 17.1%; with NCI/ADR-RES ovarian, 29.1%.

Consider `COc1cc(C(=O)c2c(-c3ccccc3)oc3c(OC)cccc23)cc(OC)c1O`, for which the growth in the assay on SR leukemia is 11.1%; with RPMI-8226 leukemia, 23.9%; with OVCAR-8 ovarian, 20.4%; in the assay with OVCAR-5 ovarian it was 45.7%; in the assay with OVCAR-4 ovarian, 42.1%; in the assay with SK-OV-3 ovarian, 45.1%. Further, the growth in the assay with IGROV1 ovarian is 18.8%; with OVCAR-3 ovarian it was 0.78% (active); in the assay with HS 578T breast, 4.85% (active); in the assay with NCI/ADR-RES ovarian, 10.5%.

As for `O=C1Nc2ccccc2/C1=C/c1cn(C[C@@H](O)Cn2c3ccccc3c(=O)c3ccccc32)c2ccccc12`, the growth with SR leukemia was 66.3%; with RPMI-8226 leukemia, 67.1%; with OVCAR-8 ovarian, 68.5%; in the assay on OVCAR-5 ovarian, 86.7%; with OVCAR-4 ovarian it was 88%; in the assay with SK-OV-3 ovarian it was 73.3%. Besides, the growth with IGROV1 ovarian was 53.7%; in the assay with OVCAR-3 ovarian it was 73.5%; in the assay on HS 578T breast, 62.8%; with NCI/ADR-RES ovarian, 85.4%.

Take `CS(=O)(=O)Nc1cc(-c2ccc3ncnc(Nc4ccc5c(cnn5Cc5cccnc5)c4)c3c2)cnc1Cl`: the growth in the assay on SR leukemia is 21.5%; in the assay with RPMI-8226 leukemia, 54.7%; in the assay on OVCAR-8 ovarian, 75.6%; with OVCAR-5 ovarian, 49%; in the assay with OVCAR-4 ovarian, 74.6%; in the assay on SK-OV-3 ovarian, 58.4%. Further, the growth in the assay with IGROV1 ovarian was 3.96% (active); with OVCAR-3 ovarian it was 19.2%; in the assay with HS 578T breast, -2.21% (active); with NCI/ADR-RES ovarian it was 93.2%.

`CN(CCC#N)c1ccc(/C=C2\NC(=O)NC2=O)cc1`: the growth is 102% with SR leukemia; 110% in the assay with RPMI-8226 leukemia; 111% in the assay on OVCAR-8 ovarian; 98.7% in the assay with OVCAR-5 ovarian; 102% in the assay with OVCAR-4 ovarian; 105% in the assay with SK-OV-3 ovarian. Moreover, the growth was 105% in the assay on IGROV1 ovarian, 121% in the assay with OVCAR-3 ovarian, 88.8% with HS 578T breast and 93.2% in the assay on NCI/ADR-RES ovarian.

`NC(CSC(c1ccccc1)(c1ccccc1)c1ccc2c(c1)OCO2)C(=O)O` (stereo not given): the growth in the assay on SR leukemia was 5.57% (active); in the assay with RPMI-8226 leukemia it was -7.99% (active); in the assay with OVCAR-8 ovarian it was 19.4%; with OVCAR-5 ovarian it was 41%; in the assay on OVCAR-4 ovarian, 70.7%; in the assay with SK-OV-3 ovarian, 15.2%. Further, the growth in the assay with IGROV1 ovarian is 42.2%; in the assay with OVCAR-3 ovarian it was 3.46% (active); in the assay on HS 578T breast it was 15.7%; in the assay on NCI/ADR-RES ovarian, 53.9%.

With `COc1ccc(OC)c(-c2cn3nc(-c4c[nH]c5ccc(Br)cc45)sc3n2)c1`, the growth with SR leukemia was 22.1%; in the assay with RPMI-8226 leukemia it was 79.3%; in the assay with OVCAR-8 ovarian, 25.6%; in the assay with OVCAR-5 ovarian, 47.9%; in the assay with OVCAR-4 ovarian, -21.3% (active); in the assay with SK-OV-3 ovarian it was 80.8%. In addition, the growth is 40.6% in the assay with IGROV1 ovarian, 60% with OVCAR-3 ovarian, 43.7% with HS 578T breast and 32.1% in the assay on NCI/ADR-RES ovarian.

On to `Cc1cscc(C)c1=S`, for which the growth in the assay with SR leukemia was 72.9%; with RPMI-8226 leukemia, 103%; in the assay on OVCAR-8 ovarian it was 83.3%; in the assay with OVCAR-5 ovarian it was 67.5%; with OVCAR-4 ovarian it was 113%; with SK-OV-3 ovarian it was 98.9%. Also, the growth in the assay with IGROV1 ovarian is 77%; in the assay on OVCAR-3 ovarian, 121%; in the assay on HS 578T breast it was 122%; with NCI/ADR-RES ovarian, 71.1%.

Consider `N#C/C(=C\c1ccc(Br)cc1)c1cc2ccccc2[nH]1`, for which the growth in the assay with SR leukemia was 81.2%; in the assay with RPMI-8226 leukemia it was 78.9%; with OVCAR-8 ovarian, 96.8%; in the assay on OVCAR-5 ovarian, 93.9%; in the assay with OVCAR-4 ovarian, 112%; with SK-OV-3 ovarian it was 81%. Also, the growth in the assay with IGROV1 ovarian is 91.4%; with OVCAR-3 ovarian, 107%; with HS 578T breast it was 98.4%; with NCI/ADR-RES ovarian, 98.7%.

`COc1cc(C#Cc2ccc(=O)oc2C#Cc2ccccc2)cc(OC)c1OC`: the growth was 3.75% (active) with SR leukemia; 49.2% in the assay on RPMI-8226 leukemia; 89.4% in the assay with OVCAR-8 ovarian; 75.8% in the assay with OVCAR-5 ovarian; 96.9% in the assay with OVCAR-4 ovarian; 101% in the assay with SK-OV-3 ovarian. The growth is 67.4% with IGROV1 ovarian, 29.9% with OVCAR-3 ovarian, 84.8% in the assay with HS 578T breast and 89.7% in the assay with NCI/ADR-RES ovarian.

For the compound `COc1ccc2nc3cc(Cl)ccc3c(NCCN)c2c1`, the growth in the assay with SR leukemia is -45.4% (active); in the assay on RPMI-8226 leukemia it was -23.6% (active); in the assay with OVCAR-8 ovarian, -33.5% (active); in the assay with OVCAR-5 ovarian, -61.6% (active); with OVCAR-4 ovarian, -86% (active); with SK-OV-3 ovarian it was 69.3%. For the same compound, the growth was -27% (active) with IGROV1 ovarian, -84.8% (active) in the assay with OVCAR-3 ovarian, 91.7% in the assay on HS 578T breast and 19% in the assay with NCI/ADR-RES ovarian.
